Experimental data reported in the supplement of paper PMC3545927.
The other results are listed elsewhere or left out. How many sequences the whole screen found active is unknown.

Target: furin, P09958
Assay: furin cleavage Z-score vs untreated control; higher = more cleavage, active = 3.5 or more, inactive = 1 or less, 8 variable residues between constant flanks
Description: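 Multiplexed peptide-cDNA fusion cleavage assay. 8-mer variable peptides flanked by constant Cys-Ala (N-term) and Ala-Gly-Asn-Ala-Ser-Ala-Ser-Ala (C-term) and conjugated to a cDNA oligonucleotide were bead-immobilised via the N-terminus. They were treated with purified furin at a 1:10 enzyme:substrate ratio in 50 mM HEPES pH 7.5, 1 mM CaCl2, 100 mM NaCl for 7.5, 15 or 30 min. Released cDNA was counted by next-generation sequencing, and log counts versus no-furin controls were lowess-adjusted and converted to robust Z-scores.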

furin, P09958, sequence (P09958 whole entry): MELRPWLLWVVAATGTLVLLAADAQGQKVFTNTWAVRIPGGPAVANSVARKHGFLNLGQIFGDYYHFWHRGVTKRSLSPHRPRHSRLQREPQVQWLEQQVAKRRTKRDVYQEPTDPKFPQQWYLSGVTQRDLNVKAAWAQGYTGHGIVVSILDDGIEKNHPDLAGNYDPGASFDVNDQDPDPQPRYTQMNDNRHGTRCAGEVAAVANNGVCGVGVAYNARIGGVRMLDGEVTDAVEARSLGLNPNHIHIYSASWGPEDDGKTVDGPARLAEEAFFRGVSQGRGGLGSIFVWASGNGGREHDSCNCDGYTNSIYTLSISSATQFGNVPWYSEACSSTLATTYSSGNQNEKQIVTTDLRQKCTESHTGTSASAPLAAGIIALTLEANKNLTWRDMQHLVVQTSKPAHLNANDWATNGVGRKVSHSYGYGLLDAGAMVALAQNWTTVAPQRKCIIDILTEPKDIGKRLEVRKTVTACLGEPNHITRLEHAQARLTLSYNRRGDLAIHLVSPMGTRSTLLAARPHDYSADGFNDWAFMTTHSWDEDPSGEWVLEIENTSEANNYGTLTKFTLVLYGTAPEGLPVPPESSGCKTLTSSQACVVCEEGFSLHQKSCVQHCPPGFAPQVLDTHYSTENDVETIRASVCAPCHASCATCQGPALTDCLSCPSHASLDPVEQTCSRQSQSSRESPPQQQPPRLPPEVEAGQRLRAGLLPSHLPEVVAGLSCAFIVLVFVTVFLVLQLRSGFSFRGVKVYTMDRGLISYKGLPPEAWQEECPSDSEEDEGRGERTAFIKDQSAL

Sequence | furin cleavage Z-score (7.5 min) | furin cleavage Z-score (15 min) | furin cleavage Z-score (30 min)
CANLEVVTSTAGNASASA [HC2281] | 0.776 (inactive) | -1.12 (inactive) | -0.725 (inactive)
CAMKSRLRRTAGNASASA [FS-1035] | 6.13 (active) | 6.71 (active) | 5.42 (active)
CAQLSRAGRSAGNASASA [FS-81] | 6.21 (active) | 8.4 (active) | 8.08 (active)
CAAKGRAGRSAGNASASA [FS-971] | 7.82 (active) | 7.81 (active) | 6.06 (active)
CAVRGRAGRSAGNASASA [FS-515] | 1.52 | 1.9 | 0.698 (inactive)
CAPPSVASSSAGNASASA [HC1258] | 0.0747 (inactive) | 0.138 (inactive) | 0.956 (inactive)
CARSARPLVQAGNASASA [FS-2085] | -2.45 (inactive) | 0.432 (inactive) | -1.67 (inactive)
CARSERDVLLAGNASASA [FS-3077] | 1.87 | -0.515 (inactive) | 0.482 (inactive)
CARSARDVSSAGNASASA [FS-2302] | 9.56 (active) | 8.78 (active) | 6.82 (active)
CAPDVVCCSMAGNASASA [HC2119] | -0.96 (inactive) | 1.32 | -0.361 (inactive)
CADHRRSVDSAGNASASA [FS-2628] | -1.5 (inactive) | 0.662 (inactive) | 1.77
CARDVVCCSMAGNASASA [HC2113] | 0.281 (inactive) | -1.32 (inactive) | 2.45
CARCRRTVSMAGNASASA [FS-1998] | 1.07 | 2.14 | 4.65 (active)
CARSARDTAQAGNASASA [FS-3168] | 5.29 (active) | 5.99 (active) | 5.11 (active)
CAGSWSTVSSAGNASASA [HC1362] | 0.499 (inactive) | -0.166 (inactive) | -0.172 (inactive)
CARSARKSNFAGNASASA [FS-3073] | -1.18 (inactive) | 0.463 (inactive) | -0.0584 (inactive)
CARCRRSVSSAGNASASA [FS-2548] | 4.14 (active) | 2.68 | 3.73 (active)
CASVAHDGAGAGNASASA [HC1556] | -0.273 (inactive) | -3.13 (inactive) | 0.415 (inactive)
CAYVGGPLTNAGNASASA [HC1501] | -0.238 (inactive) | -0.463 (inactive) | -0.523 (inactive)
CAQRVEFLVQAGNASASA [HC1470] | -0.81 (inactive) | 1.84 | 0.832 (inactive)
CAARGSPPSVAGNASASA [HC1256] | 0.929 (inactive) | -0.707 (inactive) | 1.93
CAETITLPQDAGNASASA [HC897] | -1.02 (inactive) | 0.648 (inactive) | -1.05 (inactive)
CAHVVTSTWVAGNASASA [HC2155] | -1.33 (inactive) | 0.00684 (inactive) | -0.368 (inactive)
CASTACSAHLAGNASASA [HC2503] | 0.199 (inactive) | 1.42 | -0.356 (inactive)
CARMAWDMMMAGNASASA [HC319] | -0.311 (inactive) | -0.626 (inactive) | -0.966 (inactive)
CATLPALSTGAGNASASA [HC501] | -1.14 (inactive) | 0.758 (inactive) | -0.483 (inactive)
CALKVPYFVRAGNASASA [HC614] | -0.584 (inactive) | 0.223 (inactive) | 0.218 (inactive)
